# Measurements taken from PubChem BioAssay AID430 (Sanford-Burnham Center for Chemical Genomics, 2006).
# Among all 63,000 compounds or so, about 1,100 (1.7%) were called active. The entries come from a sample that favours actives as a whole. Measured potencies and affinities stand elsewhere. Unmarked numbers belong to inactive results. Rule as the data show it: active = cytotoxicity above about 50%; inactive = the rest.
# Assay: HPDE-C7 pancreatic duct cell viability loss – fluorescence, HTS (AID 430);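 also: cells exposed to compound for 48 hours before viability readout; 0% = vehicle and 100% = reference cytotoxic drug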
# Settings: HPDE-C7 pancreatic duct cells viability, at 10 µM, hits give high values
row,SMILES,cytotoxicity
1,Cc1ccc(C(=O)c2coc3ccc(O)c(CN4CCN(C)CC4)c23)cc1,-5.9%
2,Cc1ccc(-c2cc(-c3ccccc3Cl)c(C#N)c(N)n2)o1,11.3%
3,CCCCN(CCCC)S(=O)(=O)c1ccc(C(=O)Nc2nnc(COC)o2)cc1,75.3% (active)
4,COc1ccc(C(O)c2coc3ccc(O)c(CN(C)C)c23)cc1 (stereo not drawn),8.4%
5,Cc1oc(-c2ccc(Cl)cc2)nc1CN1CCC(C(=O)N2CCN(Cc3ccccc3)CC2)CC1,9.6%
6,CCOC(=O)c1[nH]c(C)c(C(=O)N2CCN(c3cccc(Cl)c3)CC2)c1C,13.5%
7,CN(C)c1ccc(C(=O)Nc2nnc(-c3ccc(Cl)cc3)o2)cc1,31.7%
8,CN(C)S(=O)(=O)c1cccc(C(=O)Nc2ccc(Cl)cn2)c1,-15.5%
9,Cc1nnc2sc(-c3csc4c3CCCC4)nn12,-4.3%
10,Cc1nc(SCC#N)c2c3c(sc2n1)CCC3,-19%
11,CCC(C)(C)n1nnnc1C(c1cc2cc(OC)c(OC)cc2[nH]c1=O)N1CCc2ccccc21 (stereo not drawn),11.4%
12,CSc1ccc(S(=O)(=O)Nc2ccc3c(c2)OCCO3)cc1,8.6%
13,O=C(CSc1nc2ccccc2s1)Nc1ncccn1,-3.2%
14,COc1ccc(CCC(=O)NCc2ccco2)cc1,-5.5%
15,COc1ccc(-c2nnnn2CCc2ccccc2)cc1,-7.2%
16,CSCCC(NC(=O)OC(C)(C)C)C(=O)NC(CC(C)C)C(N)=O (stereo not drawn),-35.4%
17,O=C(CSc1c2c(nc3ccc(Cl)cc13)CCCC2)N1CCN(C(=O)c2ccco2)CC1,106% (active)
18,CCOC(=O)c1ccc(NC(=O)c2cc(S(=O)(=O)N3CCOCC3)ccc2O)cc1,3.3%
19,CC1(C)CC(=O)C2=C(C1)NC(SCC(=O)Nc1ccccc1)=C(C#N)C21CCCCC1,-19.2%
20,O=C(O)C1CC(=O)N(Cc2ccccc2)C1 (stereo not drawn),-5.6%
21,Cc1c(C(=O)N2CCCC2)oc2c1-c1[nH]ncc1CC2,1%
22,Cn1c(N2CCC(C(N)=O)CC2)nc2c1c(=O)n(Cc1ccc(Br)cc1)c(=O)n2C,28.6%
23,CCOC(=O)c1ccccc1NCN1C(=O)CSC1=O,-1.8%
24,c1coc(-c2nnc(NC3=NCCC3)o2)c1,7.5%
25,CCNC(=O)C1CC(=O)N(Cc2ccc3c(c2)OCO3)C(=Nc2ccc(OCC)cc2)S1 (stereo not drawn),-4.1%

row,SMILES,cytotoxicity
1,COc1ccccc1NS(=O)(=O)c1ccc(NC(C)=O)cc1,-0.5%
2,O=C(CNC1CCCCCC1)Nc1ccc(S(=O)(=O)NC2CC2)cc1,-6.7%
3,Cc1nc(N2CCN(c3ccccc3)CC2)[nH]c(=O)c1Cc1cccc2ccccc12,7.5%
4,CCCn1c(SCC(=O)Nc2ccc3c(c2)OCO3)nc2c1c(=O)n(C)c(=O)n2C,-4.6%
5,CN(C)c1ccc(C(=S)N2CCOCC2)cc1Br,-13.8%
6,CCOc1ccc(NC(=O)c2ccccc2NC(=O)CN2CCN(C(C)=O)CC2)cc1,-0.6%
7,CC(C)OCCCN1C(=O)c2[nH]nc(-c3ccccc3O)c2C1c1cccc(Cl)c1 (stereo not drawn),-3.6%
8,CC[C@]1(O)C[C@@H]2CN(CCc3c([nH]c4ccccc34)[C@@](C(=O)OC)(c3cc4c(cc3OC)N(C)[C@H]3[C@@](O)(C(=O)OC)[C@H](OC(C)=O)[C@]5(CC)C=CCN6CC[C@]43[C@@H]65)C2)C1,67.3% (active)
9,Cc1ccc(CCNC(=O)C2CCCN(S(=O)(=O)c3cnc[nH]3)C2)cc1 (stereo not drawn),-8.4%
10,COc1ccc(S(=O)(=O)N(CC(N)=O)C2CCCCC2)cc1Cl,-13.6%
11,CCn1c(=O)cc(OCC(=O)N2CCCC2)c2ccccc21,-3%
12,O=C(NCc1ccccn1)c1cc2cc(Br)ccc2oc1=O,4.9%
13,COCCOC(=O)c1[nH]c2c(c1C)C(=O)CC(c1ccc(N(C)C)cc1)C2 (stereo not drawn),-10.9%
14,O=C(C1CCN(S(=O)(=O)c2cccc3cccnc23)CC1)N1CCCC1,-7.2%
15,Cc1cccc(-n2c(SCC(=O)Nc3ccc4c(c3)OCO4)nnc2-c2ccoc2C)c1,65.5% (active)
16,CN1CCN(CC(=O)N(Cc2c(C#N)c3ccccc3n2C)c2ccccc2)CC1,2.3%
17,CC(C)OC(=O)CC(=O)CSc1nc2c(cc1C#N)CCC2,49.9%
18,N#C/C(=C(/O)COC(=O)c1ccc2c(c1)OCCO2)c1nc2ccccc2[nH]1,24.1%
19,CCCOc1ccccc1C1CC(=O)NC2=C1C(=O)CCC2 (stereo not drawn),47.3%
20,CSc1nc(N)nc(SCC(=O)c2ccc(C)cc2)c1C#N,3.8%
21,CN(CC(=O)Nc1ccc(C#N)cc1)Cc1ccc(Cl)cc1,6.1%
22,CCOC(=O)N1CCN(c2c(N3CCC(N4CCCCC4)CC3)c(=O)c2=O)CC1,10.5%
23,CCOC(=O)C1=C(C)NC(SCc2cc(=O)[nH][nH]2)=C(C#N)C1c1cccs1 (stereo not drawn),37.1%
24,COc1ccc2nc(NC(=O)c3ccc4ncsc4c3)sc2c1,0.5%
25,c1ccc(-n2nnnc2Oc2ccc(-c3nnco3)cc2)cc1,-4.8%

row,SMILES,cytotoxicity
1,CCCN(C(=O)Cc1nc(N)n[nH]1)C1(C(=O)Nc2c(C)cccc2C)CCCCC1,-7.4%
2,CCOCC(=O)Nc1ccc(S(=O)(=O)NCCc2ccccc2)cc1,4.2%
3,O=C(CCS(=O)(=O)c1ccc(Br)cc1)N1CCN(c2ccccc2)CC1,-1.2%
4,CC(C)NC(=O)CN(C)S(=O)(=O)c1ccc(F)cc1,1.5%
5,CC(=O)CCc1c(C)[nH]c2ccccc2c1=O,-19.6%
6,Cc1ccccc1Cn1ccc(NC(=O)c2cnn3c(C(F)(F)F)cc(-c4ccco4)nc23)n1,37.2%
7,Clc1ccccc1CSc1ncccn1,-5.2%
8,C=CCOc1ccc(/C(O)=C2/C(=O)C(=O)N(CCN3CCOCC3)C2c2ccc(C)cc2)cc1 (stereo not drawn),-1.1%
9,CC(=O)Nc1ccc(S(=O)(=O)N2CCN(c3cc(C)ccc3C)CC2)cc1,7.6%
10,CSc1nc(-c2ccco2)nn1C(=O)c1ccco1,-12.1%
11,Cc1cc(O)c(-c2n[nH]c3c2C(c2cccc(O)c2)N(Cc2cccnc2)C3=O)cc1Cl (stereo not drawn),8%
12,Nc1ccc(-c2nc3ccc(-c4nc5ccccc5o4)cc3[nH]2)cc1,76.2% (active)
13,O=C(Nc1cccnc1)c1cc2nc(C3CC3)cc(C(F)(F)F)n2n1,-15.8%
14,CCN(CCNC(=O)C1CCCN(Cc2nc(-c3ccc(OC)cc3)oc2C)C1)c1ccccc1 (stereo not drawn),67.8% (active)
15,Cc1c(NC(=O)C(C)OC(=O)CC2Sc3ccccc3NC2=O)c(=O)n(-c2ccccc2)n1C (stereo not drawn),-14.3%
16,CC(=O)Nc1nc(C)c(-c2csc(Nc3ccc(O)cc3)n2)s1,58.6% (active)
17,CC1(N2CCOCC2)CC2(O)C(=[N+]1[O-])CCc1c2no[n+]1[O-] (stereo not drawn),60.2% (active)
18,C/C=C/COC(=O)c1[nH]c2c(c1C)C(=O)CC(c1ccco1)C2 (stereo not drawn),63.7% (active)
19,COCCN1Cc2cccc(C(=O)NCc3ccc4c(c3)OCO4)c2C1=O,-2.7%
20,CCC1CCCCN1C(=O)Cn1c(=O)n(CCC(=O)NCc2ccco2)c(=O)c2sccc21 (stereo not drawn),-4.6%
21,COC(=O)c1ccccc1NC(=O)CSc1nnc(-c2cccc(NC(C)=O)c2)n1C,6.2%
22,CCCCCn1c(N)c(C#N)c2nc3ccccc3nc21,3.3%
23,CSc1nc(N2CCN(CCO)CC2)c2sc3nc(-c4ccco4)c4c(c3c2n1)CCC4,-8.6%
24,CCS(=O)(=O)NCCc1csc(-c2ccccc2)n1,-4.2%
25,O=c1oc(-c2cccs2)nc2sc3c(c12)CCCCC3,52% (active)

row,SMILES,cytotoxicity
1,CCOc1ccc(-c2nnc3ccc(SCC(=O)N4CCN(c5ccccc5)CC4)nn23)cc1,56.6% (active)
2,Cc1ccc(C(=O)CC(C(=O)O)n2cccn2)cc1 (stereo not drawn),-3.1%
3,Cc1ccc(NC(=O)CS(=O)CC(=O)Nc2cccc(C)c2C)cc1F (stereo not drawn),-15.9%
4,CC(C)(C)SCCNS(=O)(=O)c1ccc(F)cc1,5.7%
5,CCCN(CCC)c1nc2ccccc2nc1C(C#N)C(=O)OCCOC (stereo not drawn),-8.9%
6,CCCc1nc(NCc2ccco2)c(C#N)c2c1COC(C)(C)C2,-13.3%
7,CC(c1ccco1)N(C(=O)CSc1ccc(Br)cc1)c1ccccn1 (stereo not drawn),9.1%
8,O=C(CCNC(=O)Cn1ccc2ccccc2c1=O)NCCCN1CCN(c2ccccc2F)CC1,-10.7%
9,CC(=O)C1=C(O)C(=O)N(Cc2ccco2)C1c1ccc(F)cc1 (stereo not drawn),-1.4%
10,c1ccc(-c2ccc(OCCOCCn3cncn3)cc2)cc1,-14.6%
11,Cc1nc2ccccc2c2oc(C(=O)NCc3ccccn3)cc12,4.5%
12,COc1cccc(OCCn2c(C)c(/C=N/n3cnnc3)c3ccccc32)c1,75.8% (active)
13,O=C(Nc1ccccc1-c1nc2ccccc2o1)c1ccc2c(c1)OCCO2,77.2% (active)
14,Cc1ccc(Cl)cc1NC(=O)CC(O)(C(F)(F)F)C(F)(F)F,51.2% (active)
15,CCN(CC)c1ccc(NC(=O)CN2CCN(CC(=O)Nc3ccc(F)cc3)CC2)cc1,4.2%
16,Cc1ccc(S(=O)(=O)NC2OC(=O)C(Cl)=C2Cl)cc1 (stereo not drawn),11.4%
17,CCOC(=O)c1cnc(SCC(=O)Nc2nnc(CC)s2)nc1N,-4.3%
18,CCC(Sc1nccn1C)C(=O)Nc1cccc2ccccc12 (stereo not drawn),-6.2%
19,C1CCN(c2nc(N3CCCC3)nc(N3CCNCC3)n2)C1,2.6%
20,Cc1onc(-c2ccccc2)c1C(=O)Nc1cc(C(F)(F)F)ccc1N1CCOCC1,69.1% (active)
21,COc1ccc2cc3cc(C(=O)Nc4ccc5c(c4)OCCO5)oc3nc2c1,2%
22,CC(C)N=c1cc2n(-c3ccc(Cl)cc3)c3ccccc3nc-2cc1Nc1ccc(Cl)cc1,83.5% (active)
23,O=c1c2ccccc2nc(SCc2nnc(-c3ccccc3Br)o2)n1Cc1ccco1,14.1%
